Bioassay records from PubChem.
CHX counter = affects cycloheximide protein synthesis inhibition readout, counter-screen; max response, %; 300,000 tested, 12% active; cell reporter, cycloheximide protein synthesis inhibition counterscreen; AID 2314; in the data active means max response mostly above about 13%, no sharp cut-off; inactive means mostly below about 14%; further: read at 38.3 µM for the half of the compounds with a filed dose
HCV inhibitor = HCV inhibition | Huh7.5.1 HCVcc-Cre infection, luciferase reporter, 44 h | Potency, µM (top dose mostly 41.8 µM), actives largely listed as inhibitors | 340,000 tested, 3.4% active
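Infectious HCVcc-Cre (~0.5 moi) was added to cells just after compound, with cells seeded 4 h earlier at 1,000 per well. Luciferase activity after 44 h culture reported infection; substrate was incubated 15 min at room temperature before reading.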
Shiga toxin inh = Shiga toxin inhibition. Vero cells, Shiga toxin protein synthesis inhibition reporter. inhibition, % at 38.7 µM. 290,000 tested, 9.2% active; in the data active means inhibition mostly above about 28%, no sharp cut-off; inactive means mostly below about 43%
AMA1 RON2 block = inhibitors of Plasmodium falciparum AMA1-RON2 interaction; 360,000 tested, 0.2% active; Potency, µM (titrated, usually from 58.2 µM), usual class: inhibitors; AID 720542; AlphaScreen AMA1-biotinylated RON2 peptide binding; further: nearly all actives have a fitted effect of over 45% in size
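AMA1 (3D7) with his tag at 25 nM final met compounds first, then biotinylated RON2 peptide at 25 nM; detection used donor plus acceptor beads, 10 µg/mL apiece, read by AlphaScreen after 30 min at room temperature.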
Pf growth 96h = P. falciparum growth inhibition at 96 hour, primary screen for plastid delayed-death inhibitors; P. falciparum luciferase reporter growth, 96 h; Potency, µM (doses to about 28.7 µM), usual class: inhibitors; 320,000 tested, 6.9% active; AID 504834
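96 h incubation, 37 C, 5% CO2, of luciferase-reporter P. falciparum-infected RBCs (2% hematocrit, 0.05% parasitemia final) with test compounds; endpoint luminescence.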
Pf growth 48h = P. falciparum growth inhibition at 48 hours (one generation); P. falciparum luciferase growth in erythrocytes, 48 h; Potency, µM (top dose mostly 28.7 µM), actives largely listed as inhibitors; 310,000 tested, 5.9% active; AID 504832
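Erythrocytes infected with P. falciparum carrying an integrated firefly luciferase reporter (2% hematocrit, 0.1% parasitemia final) were exposed to compounds in RPMI 1640 with 0.5% Albumax at 37 C, 5% CO2. Growth inhibition was scored as reduced luminescence.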
A number is an active result; 0 = inactive; ? = inconclusive; - = not tested or not shown; [ ] = another dose, or the depositor's remark. In the library only some 21% were active in any assay of this set; here they are far more common. Unless noted, the call rests on the fitted dose curve; in most records, active means well fitted curve in the direction sought with a large enough effect; inconclusive means small, poorly fitted or top-dose-only effect, or another doubt; inactive means no such curve, though single readings can be large; an effect the other way counts as inactive or inconclusive.

SMILES	CHX counter	HCV inhibitor	Shiga toxin inh	AMA1 RON2 block	Pf growth 96h	Pf growth 48h
O=C1OC2C[C@H]1[C@@H]1C(=O)N(Cc3ccccc3)CCC1C2I (some centres undefined)	0	-	0	-	-	-
CC1CCCC(C)N1CCCNC(=O)c1ccc2nc(N3CCOCC3)sc2c1 (centres undefined)	0	0	0	0	0	0
CN(C(=O)c1cc2sccc2n1C)C1CCCCC1	42	0	99	0	2.6µM	0
N#CC1(c2nc3ccccc3[nH]2)CC1c1ccc2c(c1)OCO2 (centres undefined)	0	?	0	0	-	0
CC(=O)c1ccc(OCCCC(=O)Nc2ccc3c(c2)OCCO3)cc1	-	?	-	0	?	0
Cc1cccc(NC(=O)C2CCCCN2S(=O)(=O)c2ccccc2)c1C (centres undefined)	-	0	-	0	-	-
O=C(c1cc(C(=O)NCc2ccc(Cl)cc2)c(=O)n(Cc2ccc(Cl)cc2)c1)c1cc(F)ccc1O	0	?	0	0	1.5µM	2.9µM
Cc1ccc(S(=O)(=O)N2CCN(S(=O)(=O)N3CCC(C)CC3)CC2)c(C)c1	0	0	0	0	0	0
CC(C)c1ccccc1NC(=O)CSc1n[nH]c(=O)n1C1CC1	-	0	-	0	0	0
Cc1nc(N2CCOCC2)c2cc(-c3ccccc3)sc2n1	14.1	?	0	0	?	-
Cc1cc(NC(=O)COC(=O)c2ccccc2[N+](=O)[O-])no1	28	0	0	0	0	0
Cc1noc(C)c1CSc1nc2ccccc2c(=O)n1-c1ccccc1	0	4µM	0	0	0	-
Oc1cccc(Nc2ncnc3c2oc2ccccc23)c1	50	?	93	0	0	0
Cc1cccc(C)c1NC(=O)CNC(=O)CNC(=O)c1ccc2c(c1)OCO2	-	0	-	0	0	0
COC(c1ccccc1)c1nnc(CCC(=O)NCCCc2ccccc2)o1 (centres undefined)	17	0	0	0	?	0
Cc1ccc(NC(=O)C2CCCN(C3=NS(=O)(=O)c4ccccc43)C2)c(O)c1 (centres undefined)	-	0	-	0	14.7µM	11.7µM
CCCCc1nc2cc(C(=O)N(C)C3CCOCC3)ccc2o1	68	0	116	0	0	0
Fc1ccc(-c2csc(N3CCOCC3)n2)cc1	39	?	51	0	0	0
Cc1nn(S(=O)(=O)c2ccc(F)cc2)c(C)c1S(=O)(=O)N1CCOCC1	0	0	0	0	0	0
NNc1nc(-c2ccccc2)cs1	34	0	0	0	?	0
C=CC[C@H](CC(=O)N(CCO)Cc1ccccc1)C(=O)N[C@H](COC(=O)[C@@H](CC=C)Cc1ccc(F)cc1)Cc1ccccc1	-	10µM	-	0	-	-
Cc1ccc(S(=O)(=O)N(CC(=O)Nc2ccc(C(N)=O)cc2)C(=O)N2CCN(C)CC2)cc1	-	0	-	0	0	0
CCC1SC2=NC(C)=C(C(=O)OC)C(c3cccs3)N2C1=O (centres undefined)	0	?	0	0	0	0
CC(=O)c1ccc(NC(=O)C(C)n2nc(-c3ccccc3)c3cc(Cl)ccc32)cc1 (centres undefined)	0	?	0	0	1.17µM	?
COc1ccc(C(=O)OCCOc2ccccc2C(C)=O)c(O)c1	13	?	0	0	0	0
SMILES	CHX counter	HCV inhibitor	Shiga toxin inh	AMA1 RON2 block	Pf growth 96h	Pf growth 48h
Cc1ccccc1CS(=O)(=O)Cc1ccc(C(=O)NCCc2ccccc2)o1	23	0	0	0	0	?
Cc1ccc2nc(-c3cccnc3)cc(C(=O)N3CCN(c4ccc([N+](=O)[O-])cc4)CC3)c2c1	0	?	0	0	0	10.4µM
Cc1ccc(-c2c(C(=O)NCCc3ccccc3)oc(=O)c3ccccc23)cc1	0	-	0	-	-	-
CC(=O)c1sc2nc(-c3cccs3)ccc2c1N	45.9	0	100.8	0	0	-
COc1ccc(C(=O)Nc2sc(C)c(C)c2CN2CC(C)OC(C)C2)cc1 (centres undefined)	30.8	0	67.6	0	0	0
COC(=O)CC1C(=O)NCCN1C(=O)c1cc(OC)c(OC)cc1OC (centres undefined)	0	0	0	0	0	?
COc1cccc(NC(=O)c2ccc3snnc3c2)c1	37	0	81	0	0	0
CCCN(CC(=O)Nc1ccccc1C)C(=O)CCl	0	7.08µM	0	0	1.65µM	?
COc1cc(OC)c(C=NNC(=S)NC23CC4CC(CC(C4)C2)C3)c(OC)c1	-	?	-	0	-	-
O=C(CSc1nccn1Cc1ccccc1)Nc1ccccc1	18	0	33	0	0	0
O=C(CC1C(=O)NCCN1Cc1ccccc1)NCCCOc1cccnc1 (centres undefined)	0	0	0	0	0	0
COc1ccc(/C=N/NC(=O)C2COc3ccccc3O2)cc1OC (centres undefined)	0	0	0	0	0	0
O=C(CCN1C(=O)COc2ccccc21)NCCCN1CCN(c2ccccc2F)CC1	0	0	0	0	2.6µM	0
COc1ccc2oc(=O)c(-c3csc(Nc4cccc(O)c4)n3)cc2c1	48	?	58	0[11.6 µM]	0	0
Cc1ccc(C)c(C(=O)COC(=O)Cn2c(C)csc2=O)c1	0	0	0	0	0	0
CCOc1ccc(OCCNC(=O)C(NC(=O)c2c(F)cccc2F)C(C)C)cc1 (centres undefined)	-	?	-	0	0	?
Nc1nnc(CC(=O)N/N=C\c2cc([N+](=O)[O-])ccc2O)s1	0	0	0	0	10µM	0
O=C(Cc1cccs1)NCc1ccc2c(c1)OCO2	17	0	53	0	0	0
Cc1cc(C(=O)COC(=O)c2cc(Cl)c(O)c(Cl)c2)c(C)n1C	-	0	-	?	0	0
COc1ccc(Oc2nc(-c3ccccn3)ncc2OC)cc1	0	?	0	0	?	0
O=C(Cn1ccc(NC(=O)OCc2ccccc2)nc1=O)NCCc1c[nH]c2ccccc12	-	2.8µM	-	0	?	?
O=C(Nc1ccccn1)c1ccc2ccccc2n1	66	0	81	0	0[5.75 µM]	0
Cc1ccc2nc(-c3ccccc3)cc(C(=O)NCC(c3ccco3)N(C)C)c2c1 (centres undefined)	-	0	-	0	?	?
CCOc1ccccc1NC(=S)/C(=C(\[O-])c1ccc2c(c1)OCCO2)[n+]1ccc(CC)cc1	0	0	0	0	2.3µM	-
Cc1ccc(C)c(S(=O)(=O)N2CCN(C(=O)c3cccnc3)CC2)c1	0	0	0	0	0	0
COc1ccccc1NC(=O)NC1CCS(=O)(=O)C1 (centres undefined)	0	0	0	0	0	0
CCN(CC(=O)Nc1ccccc1C(F)(F)F)C(=O)CCS(=O)(=O)c1ccc(C)cc1	-	0	-	0	0	0
Nc1ccc(C(=O)Oc2ccccc2)c(O)c1	-	-	-	-	0	0
